esBAF inh – blocks esBAF chromatin remodeling in mouse ES cells. Bmi1-luciferase knock-in reporter, 24 h; 100% = twice the neutral-well signal. reporter increase, % at 12.5 µM. actives 2% (n = 350,000); in the data active = activation above about 40%; inconclusive = no clear call, values can overlap the other calls;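 note: 0% = median of the plate's neutral control wells and 100% = double that signal; a rise in the Bmi1 reporter signal indicates esBAF inhibition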
HSF1 inh – HSF1 inhibition. NIH3T3-HGL HSE-luciferase, MG132-induced, luminescence 8 h; active compounds read low. activity change, negative = inhibition, % at 7.5 µM (by protocol). actives 0.77% (n = 300,000). AID 2098;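 active = more than half of replicate wells show activity change below -50%, luminescence cut by over half; inconclusive = some wells, but at most half, below -50%; inactive = no replicate well below -50%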;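 note: luciferase reports HSF-1 transcriptional activity via heat shock element; 0% = median of DMSO wells and -100% = zero luminescence signal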
MITF act – activators of MITF-driven TRPM1 promoter activity in SK-MEL-5 cells. actives 0.75% (n = 300,000). activation, % at 12.5 µM. SK-MEL-5 TRPM1-promoter luciferase, 24 h; % of positive control, neutral wells = 0;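 active = mean activation of at least 80% with every replicate also reaching 80%; inconclusive = mean reaches 80% but some replicate falls short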;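 note: 0% = neutral control wells and 100% = parthenolide positive control wells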
Wnt act – activates Wnt/beta-catenin signaling in a reporter cell assay | activation, % at 9.35 µM | actives 1.2% (n = 300,000) | activator, plate reader; in the data active = activation above about 30%, passing the limit was not always enough; inconclusive = no clear call, values can overlap the other calls;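 note: 0% = neutral control wells and 100% = positive control wells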
HSF-1 act – increases HSF-1 driven luciferase reporter signal; NIH3T3-HGL HSF-1 luciferase reporter, MG132, 8 h; 100% = twice DMSO control signal; actives 1.7% (n = 300,000); activation, % at 9 µM;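 active = mean replicate activation of at least 50% with a set share of replicates each reaching 50%; inconclusive = only one of those two conditions met; inactive = mean below 50% and too few replicates reaching it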;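 note: 0% = median of the neutral control wells and 100% = twice that signal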
The depositor's hits bear a star; ? = inconclusive; / = no result given. A selection: hits, their analogues and other compounds. The true share with any hit is near 3.9%.

SMILES	esBAF inh	HSF1 inh	MITF act	Wnt act	HSF-1 act
C[C@@H]1CN([C@H](C)CO)S(=O)(=O)c2ccc(C#Cc3ccccc3)cc2O[C@H]1CN(C)S(=O)(=O)c1cn(C)cn1	-3	/	/	/	/
Cc1noc(C)c1S(=O)(=O)N(C)C[C@H]1OCCCC[C@H](C)Oc2ccc(NS(=O)(=O)c3ccc(F)cc3)cc2C(=O)N([C@H](C)CO)C[C@H]1C	-5	/	/	/	/
COCC#Cc1ccc2c(c1)O[C@H](CN(C)C(=O)C1CCCCC1)[C@@H](C)CN([C@H](C)CO)S2(=O)=O	-4	/	/	/	/
Oc1ccccc1C=NN=Cc1c(O)ccc2ccccc12	/	-29	29	48*	-29
Cc1ccc(C(=O)Cn2cnc3ccccc3c2=O)cc1	56*	/	89*	27	/
O=c1c2ccccc2nc(SCc2ccc([N+](=O)[O-])cc2)n1-c1ccc(Cl)cc1	/	4	-8	-2	12
COc1ccc(C(=O)n2nc(C)cc2Nc2ccccc2)cc1	55*	16	17	/	52*
CC(C)Oc1cccc(C(=O)NC2=NCCS2)c1	/	14	31	-2	13
CCCc1ccc2oc(C(=O)N(C)Cc3nccs3)c(C)c2c1	52*	28	41	13	67*
Cc1ccc(C=Nc2ccccc2C(N)=O)cc1	?	55	8	/	66*
CC(=O)Nc1cnc(-c2cc(C)c(O)c(C)c2)cn1	72*	/	/	0	/
C[C@@H]1CN([C@@H](C)CO)C(=O)c2cc(NS(=O)(=O)c3ccc(F)cc3)ccc2O[C@H]1CN(C)S(=O)(=O)c1cn(C)cn1	0	/	/	/	/
Cc1ccsc1C(=O)OCC(=O)c1ccc[nH]1	48*	/	109*	38*	/
CCN(CC)c1ccc(C2C3CCCCC3(O)CCN2CC(=O)N2CCCCC2)cc1 (stereo unspecified)	-9	9	16	/	7
C[C@@H]1CCCCO[C@H](CN(C)C(=O)Nc2ccc(F)cc2)[C@H](C)CN([C@@H](C)CO)C(=O)c2cc(NS(C)(=O)=O)ccc2O1	3	/	/	/	/
COc1ccc(/C=C/C(=O)C23CC4CC(CC(C4)C2)C3)cc1CN1CCOCC1	/	64	-5	/	122*
O=C(Nc1ccccc1C(F)(F)F)c1cc(-c2ccccc2O)on1	31	23	52	/	65*
O=[N+]([O-])c1cc2cccnc2c2ncccc12	/	-21	/	0	/
COc1ccc(C(=O)Nc2cc(C(=O)c3ccccc3)c(C)oc2=O)cc1	-1	34	/	/	38
CCC(=O)NC[C@@H]1[C@@H](c2ccc(C3=CCCC3)cc2)[C@H](CO)N1C(=O)C1CC1	1	/	/	/	/
C[C@@H]1CN([C@@H](C)CO)C(=O)Cc2cc(NC(=O)Nc3cccc4ccccc34)ccc2O[C@H]1CN(C)Cc1ccc2c(c1)OCO2	-7	/	/	/	/
O=S(=O)(c1ccccc1)n1ccc(-c2cnc(-c3ccccc3)s2)n1	/	-3	98*	45*	-15
COc1ccc(S(=O)(=O)N2Cc3ccccc3CC2C(=O)Nc2nccs2)cc1 (stereo unspecified)	50*	9	44	/	13
CCOC(=O)CSc1nc2cc(OC)ccc2cc1C#N	33	8	111*	67*	31
C[C@@H]1CN([C@@H](C)CO)S(=O)(=O)c2ccc(-c3ccncc3)cc2O[C@@H]1CN(C)C(=O)C1CC1	-3	/	/	/	/
SMILES	esBAF inh	HSF1 inh	MITF act	Wnt act	HSF-1 act
C[C@@H]1CN([C@H](C)CO)C(=O)c2cccc(NC(=O)C3CCOCC3)c2O[C@H]1CN(C)Cc1ccc(C(=O)O)cc1	4	/	/	/	/
CCCN(C)C[C@@H]1Oc2cc(-c3cccc(OC)c3)ccc2S(=O)(=O)N([C@H](C)CO)C[C@@H]1C	1	/	/	/	/
CCCc1cc(-c2ccc3c(c2)COc2c4ccccc4nn2-3)on1	-8	27	?	36*	37
O=c1[nH]c2c(s1)C=Nc1ccccc1N2	54*	34	-13	?	70*
Cc1ccccc1OCC(O)Cn1nnc2ccccc21 (stereo unspecified)	65*	/	79	/	/
Cc1ccc(C(=O)/C=C\Nc2ccc(C)c(C)c2)cc1	/	17	48	/	56*
CCCc1[nH]nc2c1C(c1cc(OC)ccc1F)C(C#N)=C(N)O2 (stereo unspecified)	-8	30	-3	-3	74*
CCCn1c(SCC(=O)c2c(C)[nH]c(C)c2C(=O)OCC)nc2ccccc21	/	-61*	-4	-1	-70
CN1C(=O)c2cc(NC(=O)c3ccc(F)c(F)c3)ccc2OC[C@@H]2O[C@H](CC(=O)N[C@H]3CCN(Cc4ccccc4)C3)CC[C@H]21	-3	/	/	/	/
CCN1CCN(c2nc3c(c(=O)[nH]c(=O)n3C)n2CCSc2nc3ccccc3s2)CC1	-1	-4	/	-3	8
COc1cc(Br)c(/C=C/c2ccc3cccc(O)c3n2)cc1OC	23	11	4	8	27
C[C@@H]1CN([C@H](C)CO)C(=O)c2cccc(NC(=O)C3CC3)c2O[C@@H]1CN(C)C(=O)Nc1ccc(C(F)(F)F)cc1	6	/	/	/	/
CN(N=Nc1ccccc1C(=O)O)C1CCCCC1	-1	/	/	38*	/
CCCc1cnc(N2CCN(C(=S)NC)CC2)nc1	37	16	/	40*	13
C[C@H](CO)N1C[C@H](C)[C@@H](CN(C)CC2CCOCC2)Oc2cc(Br)ccc2S1(=O)=O	-7	/	/	/	/
COc1ccccc1NC(=O)Nc1nnc(C(C)c2ccccc2)s1 (stereo unspecified)	53*	3	11	-1	8
COc1ccc(NC(=O)N2CCCCN3[C@H](CO)[C@@H](c4ccc(C#CCC(C)C)cc4)[C@H]3C2)cc1	-2	/	/	/	/
Cc1ccc2oc(/N=C(\N)NC(=O)C(C)(C)C)nc2c1	/	-91*	/	-23	-93
CCOC(=O)c1c(C)oc2c1c1c(c3ccccc32)OCN(CCCC(=O)O)C1	51*	31	66	48*	57*
NS(=O)(=O)c1ccc(NC(=S)Nc2ccc(S(=O)(=O)N3CCCC3)cc2)cc1	/	-5	-5	0	-3
O=C(Nc1ccccc1)Nc1ccc2ocnc2c1	57*	-1	3	-1	0
O=C(Nc1ccc2c(c1)OCO2)c1ccc(Cl)cc1Cl	-23	26	64	6	53*
Cc1nn2c(-c3ccc(Cl)cc3)ccnc2c1-c1ccccc1	57*	/	/	10	/
Cc1cc(C)nc(S/C=C/C(=O)c2ccccc2F)n1	/	150	-87	7	189*
Cn1ccc(NC(=O)c2ccc(Cl)cc2)n1	26	/	50	18	/
COc1ccc(S(=O)(=O)Nc2ccc3c(c2)C(=O)N([C@@H](C)CO)C[C@@H](C)[C@@H](CN(C)C(=O)c2ccncc2)OCCCC[C@@H](C)O3)cc1	2	/	/	/	/
O=C(CSC1=NCCS1)Nc1ccc(F)cc1	/	-6	-8	-1	16
C[C@H](CO)N1C[C@H](C)[C@@H](CN(C)Cc2ccc3c(c2)OCO3)Oc2ccc(NC(=O)NC3CCCCC3)cc2C1=O	3	/	/	/	/

Screens as filed in PubChem BioAssay.
